Measurements published in PubChem BioAssay AID1159580 (chemical genetic matrix, 2015).
Where “and” joins values, the source holds several entries; their conditions need not be identical. Equal entries are not always repeated. Hit rate of the full screen: of about 5,500 compounds, about 2,000 (36%) were called active. Inconclusive results (about 18%) are left out. Rule as the data show it: active = normalized growth mostly below about 0.91 (no sharp cut-off); inconclusive = no clear call, values can overlap the other calls; inactive = mostly above about 0.92. The list shows a part of the results.

Assay: chemical genetic growth profiling, strain panel (AID 1159580);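 also: tested at 20 µM; growth read once vehicle control cultures reached saturation at 30 °C; 1 = growth at the plate median or of vehicle wells; lower values mean less growth of the strain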
Details: S. cerevisiae deletion strains, growth OD

Measured: normalized growth

Oc1ccc(Cl)cc1Cc1cc(Cl)ccc1O
active: locus YAL013W, strain DEP1, stronger effect = lower value 0.0573 | locus YAL021C, strain ccr4, stronger effect = lower value 0.0695 | locus YAL026C, strain drs2, stronger effect = lower value 0.0747 | locus YAL030W, strain snc1, stronger effect = lower value 0.0569 | locus YBL061C, strain skt5, stronger effect = lower value 0.0645 | locus YBR009C, strain hhf1, stronger effect = lower value 0.0651 | locus YBR021W, strain FUR4, stronger effect = lower value 0.253 | locus YBR023C, strain chs3, stronger effect = lower value 0.07 | locus YBR171W, strain sec66, stronger effect = lower value 0.124 | locus YBR229C, strain ROT2, stronger effect = lower value 0.0685 | locus YBR231C, strain swc5, stronger effect = lower value 0.0629 | locus YBR279W, strain paf1, stronger effect = lower value 0.0982 | locus YCL011C, strain gbp2, stronger effect = lower value 0.0575 | locus YCL016C, strain dcc1, stronger effect = lower value 0.0745 | locus YCL029C, strain bik1, stronger effect = lower value 0.0624 | locus YCL061C, strain MRC1, stronger effect = lower value 0.107 | locus YCL069W, strain vba3, stronger effect = lower value 0.0848 | locus YCR088W, strain abp1, stronger effect = lower value 0.0882 | locus YDL005C, strain med2, stronger effect = lower value 0.0747 | locus YDL035C, strain GPR1, stronger effect = lower value 0.0712 | locus YDL040C, strain nat1, stronger effect = lower value 0.0791 | locus YDL074C, strain BRE1, stronger effect = lower value 0.092 | locus YDL101C, strain DUN1, stronger effect = lower value 0.0631 | locus YDL134C, strain PPH21, stronger effect = lower value 0.0596 | locus YDL185W, strain tfp1, stronger effect = lower value 0.0573 | locus YDL192W, strain arf1, stronger effect = lower value 0.0725 | locus YDR001C, strain nth1, stronger effect = lower value 0.107 | locus YDR069C, strain doa4, stronger effect = lower value 0.0709 | locus YDR101C, strain arx1, stronger effect = lower value 0.0668 | locus YDR137W, strain rgp1, stronger effect = lower value 0.0823 | locus YDR150W, strain NUM1, stronger effect = lower value 0.141 | locus YDR159W, strain sac3, stronger effect = lower value 0.0887 | locus YDR162C, strain NBP2, stronger effect = lower value 0.0492 | locus YDR195W, strain ref2 0.12 | locus YDR297W, strain sur2, stronger effect = lower value 0.0586 | locus YDR318W, strain mcm21, stronger effect = lower value 0.0649 | locus YDR334W, strain swr1, stronger effect = lower value 0.0861 | locus YDR335W, strain msn5, stronger effect = lower value 0.0832 | locus YDR388W, stronger effect = lower value 0.0554 | locus YDR392W, strain spt3, stronger effect = lower value 0.0992 | locus YDR502C, strain sam2, stronger effect = lower value 0.0624 | locus YEL003W, strain gim4, stronger effect = lower value 0.0565 | locus YEL037C, strain rad23, stronger effect = lower value 0.271 | locus YEL061C, strain CIN8 (second series), stronger effect = lower value 0.0757 | locus YEL061C, strain CIN8, stronger effect = lower value 0.0536 | locus YER015W, strain faa2, stronger effect = lower value 0.0622 | locus YER016W, strain bim1, stronger effect = lower value 0.0644 | locus YER110C, stronger effect = lower value 0.0746 | locus YER111C, strain swi4, stronger effect = lower value 0.0777 | locus YER155C, strain BEM2 (second series), stronger effect = lower value 0.109 | locus YER155C, strain BEM2, stronger effect = lower value 0.0649 | locus YER167W, strain BCK2, stronger effect = lower value 0.0527 | locus YFR010W, strain ubp6, stronger effect = lower value 0.185 | locus YGL078C, strain dbp3, stronger effect = lower value 0.0765 | locus YGL086W, strain mad1, stronger effect = lower value 0.0581 | locus YGL167C, strain pmr1, stronger effect = lower value 0.0782 | locus YGL173C, strain kem1, stronger effect = lower value 0.101 | locus YGL227W, strain vid30, stronger effect = lower value 0.0709 | locus YGL240W, strain doc1, stronger effect = lower value 0.08 | locus YGL248W, strain PDE1, stronger effect = lower value 0.0764 | locus YGL253W, strain hxk2, stronger effect = lower value 0.0817 | locus YGR078C, strain PAC10, stronger effect = lower value 0.0754 | locus YGR135W, strain pre9, stronger effect = lower value 0.0765 | locus YGR229C, strain SMI1, stronger effect = lower value 0.0636 | locus YGR252W, strain gcn5, stronger effect = lower value 0.146 | locus YHR013C, strain ard1, stronger effect = lower value 0.109 | locus YHR027C, strain rpn1, stronger effect = lower value 0.0641 | locus YHR030C, strain SLT2, stronger effect = lower value 0.0512 and 0.0939 | locus YHR079C, strain IRE1 (second series), stronger effect = lower value 0.0561 | locus YHR079C, strain IRE1, stronger effect = lower value 0.102 | locus YHR094C, strain hxt1, stronger effect = lower value 0.0607 | locus YHR129C, strain ARP1, stronger effect = lower value 0.0651 | locus YHR142W, strain chs7, stronger effect = lower value 0.0876 | locus YHR200W, strain rpn10, stronger effect = lower value 0.0673 | locus YIL066C, strain RNR3, stronger effect = lower value 0.0647 | locus YIL073C, strain SPO22, stronger effect = lower value 0.114 | locus YIL125W, strain kgd1, stronger effect = lower value 0.0642 | locus YIR030C, strain dcg1, stronger effect = lower value 0.0657 | locus YJL092W, strain hpr5, stronger effect = lower value 0.111 | locus YJL095W, strain BCK1 (second series), stronger effect = lower value 0.057 | locus YJL095W, strain BCK1, stronger effect = lower value 0.0553 and 0.0954 | locus YJL115W, strain asf1, stronger effect = lower value 0.201 | locus YJL129C, strain trk1, stronger effect = lower value 0.0878 | locus YJL134W, strain LCB3, stronger effect = lower value 0.0583 | locus YJL154C, strain vps35, stronger effect = lower value 0.0851 | locus YJL164C, strain tpk1, stronger effect = lower value 0.0647 | locus YJL166W, strain qcr8, stronger effect = lower value 0.0615 | locus YJL168C, strain set2, stronger effect = lower value 0.0792 | locus YJL187C, strain SWE1 (second series), stronger effect = lower value 0.0719 | locus YJL187C, strain SWE1, stronger effect = lower value 0.0599 | locus YJR043C, strain POL32, stronger effect = lower value 0.0779 | locus YJR066W, strain TOR1, stronger effect = lower value -0.000659
